# FMDV antiviral = High Throughput Screening for Foot and Mouth Disease Virus Antivirals; FMDV antiviral cell-based qHTS; Potency, µM (titrated, usually from 57.9 µM), for inactives: at the top dose activity change, negative = inhibition, usual class: inhibitors; 410,000 tested, 1.2% active; AID 1159524, 2015; calls by dose curve; tested in HEK293T cells; note: read-out not given here; potency is the fitted concentration of half-maximal effect; nearly all actives have a fitted effect of over 45% in size
# RE007 growth inh = qHTS Assay for Inhibitors of the HIV-1 protein Vpr; S. pombe RE007 Vpr strain, BacTiter-Glo ATP luminescence, 24 h; Potency, µM (titrated, usually from 92.2 µM), inactives show top-dose activity change, negative = less growth, actives largely listed as inhibitors; 360,000 tested, 0.21% active; active = well fitted falling curve with a large enough effect; inconclusive = small, poorly fitted or top-dose-only effect; inactive = no such curve, though single readings can be large or run the other way; note: potency is the fitted concentration of half-maximal effect; nearly all actives have a fitted effect of over 50% in size
#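 Fission yeast RE007 carrying one integrated HIV-1 vpr copy, seeded at OD 0.01 in PMG+AL medium with 23 nL pinned compound. Grown 24 h at 30 degrees; viability read by BacTiter-Glo luminescence after 5 min.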
# HCMV inh = qHTS Assay for inhibitors of the human cytomegalovirus (HCMV). HFF cells, HCMV-luciferase reporter, 72 h; active compounds read low. activity change, negative = inhibition, % at 57.5 µM. 410,000 tested, 4.5% active. AID 1259415, 2018; in the data active = activity change below about -60%; inconclusive = no clear call, values can overlap the other calls; inactive = above about -39%
#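 Screen run at 2 compound doses on HFFs infected with reporter HCMV, MOI 1 PFU/cell. Luciferase activity from cell lysates at 72 h post infection gave inhibition relative to buffer-only and Salinomycin wells.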
# Sm TGR inh = qHTS Assay for the Inhibitors of Schistosoma Mansoni Peroxiredoxins | purified TGR, DTNB reduction, TNB absorbance 405 nm | Potency, µM (series often up to 114 µM), for the others: top-dose activity change, negative = inhibition, most hits filed as inhibitors | 360,000 tested, 3% active; note: potency is the fitted concentration of half-maximal effect; nearly all actives have a fitted effect of over 60% in size
#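 TGR 20 nM + NADPH 100 uM (dispensed conc.), cpd preinc 15 min RT; start with NADPH (500 uM addition) then DTNB (15 mM addition). Kinetic TNB absorbance, 405 nm filter. Four-parameter Hill fit across titration.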
# Giardia FBPA inh = qHTS Assay for Inhibitors of Fructose-1,6-bisphosphate Aldolase from Giardia Lamblia; 290,000 tested, 0.71% active; A8B2U2; Potency, µM (titrated, usually from 59.6 µM), without a hit: at the highest dose activity, negative = inhibition, usual class: inhibitors; purified Giardia FBPA; note: potency is the fitted concentration of half-maximal effect; nearly all actives have a fitted effect of over 55% in size
# Target sequence (A8B2U2 whole entry, looked up): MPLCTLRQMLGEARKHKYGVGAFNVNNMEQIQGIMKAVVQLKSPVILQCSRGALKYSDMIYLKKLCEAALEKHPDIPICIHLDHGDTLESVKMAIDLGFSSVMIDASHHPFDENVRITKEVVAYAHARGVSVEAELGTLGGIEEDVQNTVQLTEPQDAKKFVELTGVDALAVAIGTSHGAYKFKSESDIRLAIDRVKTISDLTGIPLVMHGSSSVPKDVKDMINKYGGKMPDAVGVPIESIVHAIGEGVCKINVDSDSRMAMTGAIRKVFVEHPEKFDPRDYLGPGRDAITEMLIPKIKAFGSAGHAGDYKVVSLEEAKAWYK
#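 40 nM FBPA preincubated 10 min at RT with compound (up to 57.5 uM final), then substrate plus GAPDH/TPI/NAD/arsenate coupling and diaphorase/resazurin added. Fluorescence read after 20 min at RT, 525/598 nm.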
# TbPYK inhibitor = qHTS of Trypanosoma Brucei Inhibitors | 410,000 tested, 0.12% active | pyruvate kinase (Trypanosoma brucei), Q57TT1 | TbPYK enzyme, Kinase-Glo Plus ATP luminescence, 45 min | Potency, µM (top dose mostly 76.8 µM), for the others: at the top dose activity, negative = inhibition, actives largely listed as inhibitors; note: potency is the fitted concentration of half-maximal effect; nearly all actives have a fitted effect of over 50% in size
#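 Activity of T. brucei pyruvate kinase was followed by Kinase-Glo Plus luminescence after the enzyme reacted 45 min at room temperature with 130 uM ADP (final) and substrate. Test compounds were added before ADP at multiple concentrations.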
# * = called active by the depositor; ? = inconclusive; · = no result given; [ ] = another dose, or the depositor's remark. Only some compounds are listed: those with a hit (about 7.7% of all), similar ones and a draw of the others. Unless noted, calls come from the whole dose curve; as a rule, active = well fitted curve in the direction sought with a large enough effect; inconclusive = small, poorly fitted or top-dose-only effect, or another doubt; inactive = no such curve, though single readings can be large; an effect the other way counts as inactive or inconclusive. % is set by controls: 0 for no effect and ±100 for the full control effect.
SMILES,FMDV antiviral,RE007 growth inh,HCMV inh,Sm TGR inh,Giardia FBPA inh,TbPYK inhibitor
Oc1cc(O)cc(-c2cc3ccc(O)cc3o2)c1,-21.4%,5.2%,31.1,·,·,-12.0%
COc1cccc(Cn2c(=O)n(Cc3ccco3)c(=O)c3oc4ccccc4c32)c1,-30.0%,·,-39.8,-9.8%,·,-9.0%
CCCCCC(O)(CCN1CCCCC1)c1ccc(OCC)cc1 (stereo not given),-28.0%,-13.2%,4.0,1µM*,4.6%,-19.0%
O=S(=O)(Nc1nc2ccccc2nc1Nc1ccccc1Br)c1ccccc1,0.0%,·,34.2,14.1%,·,-0.2%
CCN1C(C(=O)c2ccccc2)=C(OC(=O)COc2ccc(C)cc2)c2ccccc2S1(=O)=O,-3.6%,·,-31.9,10µM*,·,6.7%
CCCCCCOc1ccc(-c2nc3ccc(Br)cc3c(=O)o2)cc1,0.3%,·,-0.7,-4.2%,·,1.0%
CCOc1ccc(N(CC(=O)Nc2ccccc2CC)S(=O)(=O)c2c(C)noc2C)cc1,-7.4%,·,-90.7*,-0.3%,·,-4.6%
Cc1ccsc1/C=N/NC(=O)CNC(=O)c1ccccc1,-4.9%,8.6%,0.0,-25.0%,10.0%,-0.3%
Cc1cc(C)n(-c2ccc(C(=O)Nc3cccc([N+](=O)[O-])c3)cc2)n1,-29.0%,2.2%,?,1.6%,0.1%,-0.4%
Cc1ccc(N=Nc2ccc3ccccc3c2O)cc1,7.94µM*,-9.9%,?,-0.7%,-20.0%,-16.5%
CC(C)CCOc1ccc(C(=O)CCNC(C)C(=O)O)cc1 (stereo not given),·,·,·,1µM*,-5.2%,·
COc1cccc(OC)c1C(=O)Nc1ccc(S(=O)(=O)Nc2nccc(C)n2)cc1,40.1%,·,-5.3,4.0%,·,-2.0%
N#C/C(=C\c1cc(O)c(O)c(O)c1)C(N)=O,-11.9%,1.2%,39.8,12.6µM*,5µM*,?
CCOc1ccc(OCC)c(NC(=O)CCc2nc3cccnc3n2Cc2cccs2)c1,-23.3%,·,-19.7,-2.6%,·,-6.9%
CCN1C(=O)N(CC)C(O)(c2ccccc2)C1(O)c1ccccc1 (stereo not given),-17.2%,4.1%,-61.9*,-18.1%,-1.8%,-2.6%
O=C(O)c1ccccc1O[C@@H]1O[C@H](C(=O)O)[C@@H](O)[C@H](O)[C@H]1O,·,·,·,·,-0.1%,·
CC1(C)CC(=O)C=C(c2ccccc2F)C1=O,·,·,-10.3,·,·,·
Cc1cccc(NC(=O)NC2CCCCCCC2)c1,25.4%,8.0%,64.5,0.8%,·,5.7%
Cc1ccc(NC(=S)N(CCN(C)C)Cc2cccs2)cc1,26.7%,2.4%,-38.5,13.4%,0.2%,-7.3%
Cc1ccccc1OCc1nnc(SCc2cc(=O)c3cc(F)ccc3[nH]2)n1C,?,·,-61.6*,5.2%,·,-13.9%
O=C(O)Cc1c[nH]c2ccccc12,-13.8%,0.1%,·,·,·,-1.9%
COc1cc(N2C(=O)C=CC2=O)c(OC)cc1Cl,35.5µM*,39.8µM*,-97.7*,0.708µM*,?,?
COc1ccc(OC)c(N2C(=O)CCCC2=O)c1,-11.4%,71.9%,-8.8,-0.6%,14.2%,-0.4%
COc1ccc(-c2coc3c(C(=O)NCc4cccc(Cl)c4)cccc23)c(C)c1,0.0%,10.0%,-62.1*,·,·,-10.7%
CCOC(=O)c1cc2c(C)n(-c3ccc(C)cc3)c(C)c2ccc1=O,-37.2%,-5.4%,-96.3*,?,-15.7%,3.8%
SMILES,FMDV antiviral,RE007 growth inh,HCMV inh,Sm TGR inh,Giardia FBPA inh,TbPYK inhibitor
NNC(=O)c1cccc(COc2ccccc2Br)c1,-21.2%,-5.2%,165.4,6.8%,-6.0%,3.0%
C[C@@](O)(/C=C/[C@H]1CC=CC(=O)O1)[C@@H](C[C@@H](O)\C=C/C=C\C=C\CO)OP(=O)(O)O,·,·,·,·,0.9%[12.9 µM],·
O=C(Oc1c(Cl)cc(Cl)c2cccnc12)c1cccs1,-20.4%,5.62µM*,?,?,-6.7%,10.3%
CC(=O)/C(=N/Nc1cccc(C)c1)N1CCOCC1,-7.4%,340.3%,-5.1,50.1µM*,-13.5%,1.0%
O=C(CSc1ncccn1)N1CCc2ccccc2C1,27.3%,12.3%,75.6,12.1%,-3.8%,-11.5%
Cc1ccc2c(c1)Cc1c(nc(-c3ccc(Cl)cc3)nc1SCC(=O)N1CCCCC1)O2,0.0%,·,14.0,-0.2%,·,3.8%
CCc1ccc(NC(=O)CN(c2ccc3c(c2)OCO3)S(=O)(=O)c2c(C)noc2C)cc1,?,-8.1%,-70.8*,0.0%,-1.4%,-5.1%
Cn1c(SCCOc2ccccc2F)nc2ccccc2c1=O,39.8µM*,19.3%,?,12.2%,-0.7%,4.8%
CC(=O)/C(N=Nc1cc2c(c([N+](=O)[O-])c1C)C(C)(C)CC2(C)C)=C(\C)O,25.1µM*,-15.7%,11.1,5.3%,-4.2%,-7.8%
CCCn1c(SCC(=O)NC2CCCCC2)nnc1-c1cccnc1,6.1%,1.9%,-65.4*,0.7%,3.6%,1.6%
c1cc[n+](CCC[n+]2ccccc2)cc1,13.8%,4.3%,-101.6*,?,0.2%,-9.8%
CC1=C(C(=O)OCCCBr)C(c2ccc3c(c2)OCO3)NC(=O)N1 (stereo not given),-21.9%,-3.4%,·,25.1µM*,-9.6%,-13.8%
COC(=O)[C@@H](NC(=O)C1CCCN(c2nc(C)c3ccc(C)cc3n2)C1)C(C)C (stereo not given in full),-11.9%,·,·,·,·,·
